FBPA Giardia inh = blocks Giardia fructose-bisphosphate aldolase activity; A8B2U2; purified Giardia FBPA; Potency, µM (doses to about 59.6 µM), most hits filed as inhibitors; 290,000 compounds, 0.71% hits; AID 2451; also: nearly all actives have a fitted effect of over 55% in size
Target sequence (A8B2U2 whole entry, looked up): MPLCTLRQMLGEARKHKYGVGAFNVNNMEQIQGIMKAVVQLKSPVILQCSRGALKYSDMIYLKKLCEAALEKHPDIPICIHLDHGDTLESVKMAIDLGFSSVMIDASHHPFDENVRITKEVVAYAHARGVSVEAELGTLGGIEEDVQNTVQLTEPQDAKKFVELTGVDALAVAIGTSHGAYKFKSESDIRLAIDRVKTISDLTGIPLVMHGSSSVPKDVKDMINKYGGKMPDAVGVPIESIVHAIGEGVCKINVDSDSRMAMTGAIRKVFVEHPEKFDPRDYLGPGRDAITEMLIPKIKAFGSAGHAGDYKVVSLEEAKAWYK
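Giardia FBPA (40 nM reagent) was preincubated 10 min at RT with compound (up to 57.5 uM final), then substrate plus GAPDH/TPI/NAD/arsenate coupling system with diaphorase/resazurin was added; resorufin fluorescence (525/598 nm) was read after 20 min.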
TbPYK inhibitor = blocks Trypanosoma brucei pyruvate kinase. Potency, µM (doses to about 76.8 µM), most hits filed as inhibitors. AID 624173. Q57TT1. 410,000 compounds, 0.12% hits. TbPYK enzyme, Kinase-Glo Plus ATP luminescence, 45 min; also: nearly all actives have a fitted effect of over 50% in size
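Enzyme and substrate buffer are dispensed first and compound is pin-transferred. ADP at 130 uM final then starts the reaction, which runs 45 min at room temperature. Detection reagent is added for 10 min before luminescence is imaged.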
Sm TGR block = inhibitors of Schistosoma mansoni thioredoxin glutathione reductase. Potency, µM (doses to about 114 µM), usual class: inhibitors. Q962Y6. AID 485364. purified TGR, DTNB reduction, TNB absorbance 405 nm. 360,000 compounds, 3% hits; also: nearly all actives have a fitted effect of over 60% in size
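TGR 20 nM + NADPH 100 uM (dispensed conc.), cpd preinc 15 min RT; start with NADPH (500 uM addition) then DTNB (15 mM addition). Kinetic TNB absorbance, 405 nm filter. Four-parameter Hill fit across titration.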
RE007 growth inh = less growth of the S. pombe RE007 Vpr strain; 360,000 compounds, 0.21% hits; Potency, µM (titrated, usually from 92.2 µM), actives largely listed as inhibitors; S. pombe RE007 Vpr strain, BacTiter-Glo ATP luminescence, 24 h; AID 651644; active = well fitted falling curve with a large enough effect; inconclusive = small, poorly fitted or top-dose-only effect; inactive = no such curve, though single readings can be large or run the other way; also: nearly all actives have a fitted effect of over 50% in size
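Fission yeast RE007 carrying one integrated HIV-1 vpr copy, seeded at OD 0.01 in PMG+AL medium with 23 nL pinned compound. Grown 24 h at 30 degrees; viability read by BacTiter-Glo luminescence after 5 min.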
HCMV antiviral = inhibitors of human cytomegalovirus; HFF cells, HCMV-luciferase reporter, 72 h; stronger effect = lower value; 410,000 compounds, 4.5% hits; activity change, negative = inhibition, % at 57.5 µM; in the data active = activity change below about -60%; inconclusive = no clear call, values can overlap the other calls; inactive = above about -39%
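Two-dose cell screen: HFF monolayers treated with compounds and infected with luciferase-expressing HCMV at 1 PFU/cell, 72 h at 37C, then lysed for luciferase measurement.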
FMDV inh = antivirals against foot and mouth disease virus; FMDV antiviral cell-based qHTS; Potency, µM (titrated, usually from 57.9 µM), most hits filed as inhibitors; 410,000 compounds, 1.2% hits; AID 1159524; calls by dose curve; tested in HEK293T cells; also: read-out not given here; nearly all actives have a fitted effect of over 45% in size
A number is an active result; . = inactive; ? = inconclusive; / = no result shown; [ ] = remark or other dose. This is a sample that favours compounds with a hit; in the whole collection about 7.7% have one here. Unless noted, calls follow the shape of the dose curve; as a rule, active = well fitted curve in the direction sought with a large enough effect; inconclusive = small, poorly fitted or top-dose-only effect, or another doubt; inactive = no such curve, though single readings can be large; an effect the other way counts as inactive or inconclusive.

SMILES	FBPA Giardia inh	TbPYK inhibitor	Sm TGR block	RE007 growth inh	HCMV antiviral	FMDV inh
Cc1cn2c(=O)cc(COc3ccc(Cl)cc3)nc2s1	/	.	.	/	.	.
COCCn1c(N)c(S(=O)(=O)c2cccs2)c2nc3ccccc3nc21	.	.	.	.	/	/
Cc1cccc(Cn2nnc3c(=O)[nH]c(C4CCCN(C(=O)c5ccc(C(C)(C)C)cc5)C4)nc32)c1 (stereo not given)	/	.	.	/	-70	?
CCOC(=O)c1sc(Nc2ccccc2Cl)nc1C	.	.	.	.	.	.
NC(=O)NN=C1CCC(O)CC1CC(=O)O (stereo not given)	/	/	/	/	.	/
Cc1ccc(C(=O)N2CCc3cc(CNS(=O)(=O)c4cccs4)ccc32)cc1	/	.	.	/	.	.
O=C(NCc1ccccc1)C1=CN2CCN(Cc3cccc(Cl)c3)C(=O)N=C2O1	/	/	/	/	.	/
COc1ccc(OC)c(CNC(=O)c2ccc(N3Cc4ccccc4Oc4ncccc43)s2)c1	/	.	.	/	.	.
O=S(=O)(c1ccc(Br)s1)N1CCN(c2ccnc3cc(Cl)ccc23)CC1	.	.	.	.	-72	?
CNc1ccc2ncc(-c3cccc(C(=O)N(C)C)c3)n2n1	/	.	/	.[18.4 µM]	-75	.
Cc1nnc(NC(=O)c2nc(S(=O)(=O)Cc3ccccc3)ncc2Cl)s1	/	.	22µM	.	-110	5.6µM
COC(=O)c1ccccc1-n1c(CCC(=O)O)ccc1-c1ccccc1	.	.	45µM	.	.	.
Cn1cnc([N+](=O)[O-])c1Sc1ccc(Br)cc1	.	.	22µM	.	.	?
Cc1onc(-c2ccccc2Cl)c1C(=O)Oc1cc(N)n(S(=O)(=O)c2ccc(F)cc2)n1	.	.	.	.	.	32µM
CCOc1ccc(C2C(=O)N(C3CCCCC3)CC(=O)N2C2CCCC2)cc1OC (stereo not given)	/	.	.	/	.	.
COc1ccc2c3c([nH]c2c1)[C@H](CO)N(C(=O)c1cccnc1)CC31CN(C(=O)c2cccnc2)C1	/	/	/	/	.	/
COc1ccc(C(=O)NCc2ccc3c(c2)CCN3C(C)=O)c(OC)c1	/	.	.	/	.	.
CCN(CC)S(=O)(=O)c1ccc(N2CCN(CCOc3ccc(OC)cc3)CC2)nc1	.	.	.	.	-77	.
Cc1ccc(NC(=O)c2cccs2)cc1NC(=O)c1ccccc1Cl	.	.	.	.	.	.
COc1ccc(S(=O)(=O)N2CCOCC2)cc1NC(=O)CSc1nnnn1C1CC1	/	.	.	.	-60.4	.
CCCSc1nc(N)nc2c1ncn2C1OC(CO)C(O)C1O (stereo not given)	/	.	/	.	-70	.
O=C1c2ccccc2C(=O)N1CCCCc1cn(C[C@H]2CC[C@@H]([C@@H]3CC[C@H](Cn4cc(CCCCN5C(=O)c6ccccc6C5=O)nn4)O3)O2)nn1	/	.	/	.	.	25µM
Cc1nc(NCc2cnn(C)c2)sc1-c1ccn(-c2cccc(F)c2)n1	/	/	/	/	/	.
Cc1cccc2cc(C#N)c(NCCNS(=O)(=O)c3ccccc3)nc12	.	.	.	.	.	.
COc1ccc(CCNc2nc(-c3ccc(C)cc3)cc(C(F)F)n2)cc1OC	/	.	.	/	.	.
SMILES	FBPA Giardia inh	TbPYK inhibitor	Sm TGR block	RE007 growth inh	HCMV antiviral	FMDV inh
COc1cccc(NC(=O)c2ccc3c(O)c(S(=O)(=O)c4ccccc4)c(=O)[nH]c3c2)c1	?	?	.	.	-63	.
CCOC(=O)N1CCc2c(sc(NCc3cccs3)c2C(=O)Nc2ccc(OC)cc2OC)C1	/	?	?	/	-91	?
Cc1cccc(NC(=S)N=Nc2c(O)n(CN3CCOCC3)c3ccccc23)c1C	.	.	.	?	-77	?
CN(C)CC(=O)N[C@@H]1CC[C@@H](CC(=O)NCCN2CCCCC2)O[C@@H]1CO	/	/	/	.	-100	.
COc1cc(CN2CCCC(n3cc(C(=O)N4CCCCC4)nn3)C2)cc2c1OCO2 (stereo not given)	/	/	/	/	/	.
N=C1/C(=C\c2coc3ccc(O)cc3c2=O)C(=O)N=C2SC=CN12	.	.	28µM	.	.	.
COc1ccc(S(=O)(=O)/N=C2/NC(=O)/C(=C\c3ccco3)S2)cc1	.	.	44.7µM	.	.	.
COc1ccc(-[n+]2c(C)cc(/C=C3\Sc4ccccc4N3C)cc2C)cc1	.	.	.	?	-99	?
COC(=O)/C=C/C(=O)Nc1ccc(O)c(Cl)c1	.	?	45µM	.	.	.
CC1=CC(C)(C(Cl)(Cl)Cl)C(C)=CC1=NO (stereo not given)	/	.	/	.	-69	.
O=C1CCC(=O)N1CCC(c1ccc(F)cc1)c1ccco1 (stereo not given)	.	.	44.7µM	.	.	.
COc1ccc(N/C=C2\C(=O)CCc3c2oc2cc(Cl)c(O)c(Cl)c32)cc1	.	.	35.5µM	.	-61.9	.
O=C(NCc1ccco1)c1ccccc1F	.	.	45µM	.	.	.
CCOc1ccc(OCCn2ccnc2)cc1	?	.	.	.	.	.
C=C1CC[C@H](O)C/C1=C/C=C1\CCC[C@]2(C)[C@H]1CC[C@H]2[C@@H](C)/C=C\[C@@H](C)C(C)C	.	/	/	/	/	/
O=C(Nc1ccccc1)N1CCC2(CC1)CCN(C(=O)c1ccco1)CC2	.	.	/	/	/	.
O=C(COc1ccc(Cl)cc1)NCCc1csc(-c2ccc(C(F)(F)F)cc2)n1	/	.	.	/	.	?
O=C(NC1CCCCCC1)c1ccc2c(c1)sc1nc(-c3ccc(F)cc3)cn12	/	.	.	/	/	.
CN(/N=C/c1ccc(-c2ccc([N+](=O)[O-])cc2)o1)c1ccccc1	.	.	.	.	.	.
COc1ccccc1/C=N/N1CCN(c2ccc(Cl)cc2)CC1	.	.	.	.	.	.
O=c1oc2cc(O)c(Cl)cc2c2ccccc12	.	.	.	.	.	.
O=C(CN1C(=O)/C(=C/c2ccccc2Cl)SC1=S)NC1C=CS(=O)(=O)C1 (stereo not given)	/	.	.	.	-64	.
OC(c1ccc(F)cc1)(C1CCCCC1)C(CN1CCOCC1)c1ccccc1 (stereo not given)	.	.	89.1µM	.	?	.
O=C(/C=C/c1cccs1)NC(=S)NNC(=O)c1ccccc1O	.	.	.	.	-94	.
COc1cc(/C=N/n2c(-c3ccccc3)n[nH]c2=S)cc(OC)c1O	.	?	32µM	.	.	.
CC(=C/c1ccco1)/C=N/NC(=O)c1nnn(-c2nonc2N)c1CN(C)C	?	.	.	.	-60	.
CCOC(=O)CSc1nc2c(sc3cccc(F)c32)c(=O)n1Cc1ccc(OC)cc1	/	.	.	/	.	.
